Hits are enriched below; roughly 1.7% of the tested compounds scored in any of these assays.
HEK293 tox – qHTS of GLP-1 Receptor Inverse Agonists: Cytotox Screen | HEK293 cAMP-luciferase reporter cells, luminescence, 24 h | Potency, µM (highest dose often 38.3 µM), inactives show top-dose activity change, negative = inhibition, usual class: inhibitors | 410,000 tested, 0.13% active | AID 624418, 2012;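 further: loss of luciferase light is scored as toxicity; on the % scale 0 is the no-effect control and ±100 the full control effect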
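Step one: seed cells (200 cells/uL, DMEM with 10% Nu serum, 1% pen-strep). Step two: 12-hour incubation at 37 deg C. Step three: pin 23 nL compound, incubate 24 hr. Step four: add luciferase reagent, read luminescence 12 min later.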
GLP-1R agonist – qHTS of GLP-1 Receptor Agonists | Glucagon-like peptide 1 receptor (Homo sapiens), P43220 | HEK293 GLP-1R CRE-luciferase, luminescence, 4-6 h; cells express a hypersensitive GLP-1R form | Potency, µM (doses to about 45.6 µM), inactives show at the highest dose activation, actives largely listed as activators | 380,000 tested, 0.007% active | AID 624172, 2012; further: % of control where 0% means no effect
Target sequence (P43220 whole entry, looked up): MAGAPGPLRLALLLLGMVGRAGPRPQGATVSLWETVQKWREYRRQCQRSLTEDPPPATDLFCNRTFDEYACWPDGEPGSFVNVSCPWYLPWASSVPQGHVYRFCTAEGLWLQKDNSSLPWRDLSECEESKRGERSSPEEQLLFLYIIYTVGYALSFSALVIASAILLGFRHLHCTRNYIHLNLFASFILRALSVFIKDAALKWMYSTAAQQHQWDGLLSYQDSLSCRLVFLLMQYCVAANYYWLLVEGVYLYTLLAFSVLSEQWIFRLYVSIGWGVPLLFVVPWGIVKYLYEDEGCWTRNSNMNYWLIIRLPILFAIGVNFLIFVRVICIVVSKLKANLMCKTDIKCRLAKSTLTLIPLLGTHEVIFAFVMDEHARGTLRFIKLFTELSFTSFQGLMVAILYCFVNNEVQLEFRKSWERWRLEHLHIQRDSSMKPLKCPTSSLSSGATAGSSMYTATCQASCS
GLP-1R inv ag – qHTS of GLP-1 Receptor Inverse Agonists (Inhibition Mode) | Glucagon-like peptide 1 receptor (Homo sapiens), P43220 | HEK293 GLP-1R CRE-luciferase, luminescence, 24 h; GLP-1R form is constitutively active | Potency, µM (titrated, usually from 38.3 µM), inactives show top-dose activity change, negative = inhibition, most hits filed as inhibitors | 410,000 tested, 1.6% active | AID 624417, 2012; further: on the % scale 0 is the no-effect control and ±100 the full control effect; nearly all actives have a fitted effect of over 55% in size
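Cells are plated, allowed 12 hours at 37 deg C, then treated with compounds for 24 hr before luciferase detection reagent is added and luminescence is read after 12 min at room temperature. The HEK293 line carries constitutively active GLP-1R with a cAMP-responsive reporter.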
The depositor's hits bear a star; ? = inconclusive; · = not tested or not shown. The call rests on the fitted dose curve; in most records, active means well fitted curve in the direction sought with a large enough effect; inconclusive means small, poorly fitted or top-dose-only effect, or another doubt; inactive means no such curve, though single readings can be large; an effect the other way counts as inactive or inconclusive. Potency means the concentration at half of the fitted maximal effect.

SMILES	HEK293 tox	GLP-1R agonist	GLP-1R inv ag
COc1cccc(C(C(=O)NC2CCCC2)N2CCN(c3cc(C)ccc3C)CC2)c1OC (stereo not given)	-8.3%	·	8.91µM*
O=c1[nH]c(SCc2c(F)cccc2Cl)nc2c1CCC2	-3.0%	·	7.9%
COc1ccc(C(=O)NNC(=O)CSc2nnc(C)n2C)cc1	-14.7%	-0.3%	-9.9%
COCCN(C(=O)CSc1nnc(-c2ccccc2F)n1C)c1c(N)n(Cc2ccccc2)c(=O)[nH]c1=O	-12.0%	-0.1%	5.2%
Cc1ccc(Cn2ccsc2=NC(=O)COC(=O)c2ccc(NC(=O)CC#N)cc2)cc1	10.1%	1.5%	-2.4%
O=C(C1CCCCC1)N(Cc1cccnc1)c1nc2ccc(F)cc2s1	0.3%	·	11.2µM*
CN(C)CCN1C(=O)c2cccc3cc([N+](=O)[O-])cc(c23)C1=O	?	-18.9%	1.78µM*
O=[N+]([O-])c1cc(C(F)(F)F)ccc1NCCc1c[nH]c2ccccc12	10µM*	-5.5%	?
CCOc1ccccc1NC(=O)c1ccccc1NC(=O)c1ccco1	-3.4%	15.4%	33.1%
COC(=O)c1[nH]c2ccc(C)cc2c1NC(=O)CN1CCCC(C)(C)C1	0.3%	-6.6%	2.24µM*
CCOC(=O)N1CCC(NC(=O)c2ccc3c(c2)N(Cc2ccccc2)CCS3)CC1	-12.0%	7.0%	?
Cc1ccc(NC(=O)C2C(c3ccccc3)C2(Cl)Cl)c(C)c1 (stereo not given)	-6.1%	-10.8%	11.2µM*
O=C(Cc1cccc2ccccc12)NC(NC(=S)Nc1ccccc1Cl)C(Cl)(Cl)Cl (stereo not given)	-17.1%	-15.8%	4.47µM*
Cc1ccc(Cl)cc1-n1c(=O)cc(N2CCN(c3ccc(F)cc3)CC2)[nH]c1=O	1.8%	·	-21.0%
CC(C)Cc1ccc(CN2CCCC(NC(=O)c3ccnn3C)C2)cc1 (stereo not given)	2.7%	2.2%	?
CCN(CC)CCCC(C)Nc1nccc2c(Cl)cccc12 (stereo not given)	?	-4.7%	4.47µM*
Cc1ccccc1OCC(=O)Nc1ccc(N2CCN(C)CC2)c(Cl)c1	-3.6%	12.1%	4.47µM*
COc1ccccc1CC(=O)N(Cc1ccccc1)c1ccc(C)cc1	-20.4%	11.8%	8.91µM*
CC(C)c1ccc(Nc2nc(N3CCOCC3)nc(N3CCOCC3)n2)cc1	1.8%	-0.9%	?
CCCCCC(=O)N1C[C@H](O)[C@@H](n2cc(-c3ccc(F)cc3)nn2)C[C@@H]1c1ccc(C)cc1	-16.6%	13.1%	10µM*
Cc1cc(NC(=O)c2sc(Nc3cccc(C(F)(F)F)c3)nc2N)no1	7.9%	0.0%	5.01µM*
Cc1ccc(S(=O)(=O)n2ccc3c(OCCOCCNCc4ccc(F)cc4)cccc32)cc1	?	7.0%	?
CN(C)CCCN1C(=O)c2cccc3cccc(c23)C1=O	?	-8.8%	-16.4%
NS(=O)(=O)c1cccc(NC(=O)CC(NC(=O)c2ccccc2Cl)c2ccccc2)c1 (stereo not given)	-0.4%	3.4%	-24.3%
CCN(CC)CCN1C(=O)c2ccccc2NC1c1ccc(F)cc1 (stereo not given)	25.0%	5.3%	0.0%
SMILES	HEK293 tox	GLP-1R agonist	GLP-1R inv ag
COc1ccc(C(=O)NCCn2cc(SCC(=O)Nc3ccc4c(c3)OCCO4)c3ccccc32)cc1	?	-1.8%	?
OC[C@@H]1CC[C@@H](Cc2ccc(-c3ccccc3)cc2)O1	2.9%	4.5%	?
COc1ccc(N(C)C(=O)c2ccc3nc(-c4ccccc4)c(-c4ccccc4)nc3c2)cc1	-8.3%	9.2%	6.31µM*
COc1ccc(Cl)cc1NC(=O)CN(C)C(=O)Cc1ccc2c(c1)CCC2	-1.0%	11.1%	?
CCCc1cc(C(=O)N(C2CCCCC2)C2CCCCC2)no1	-1.8%	-5.7%	8.91µM*
CCN(CC)CCC#CC(O)(c1ccccc1)c1ccccc1	-12.4%	-2.0%	?
COc1ccc(N(CC(=O)NCCc2ccc(OC)c(OC)c2)S(=O)(=O)c2c(C)noc2C)cc1	-6.9%	2.9%	0.5%
Cc1ccc(N2C(=O)c3n[nH]c(C)c3C2c2ccc(C(C)C)cc2)cc1 (stereo not given)	-19.2%	-5.7%	-28.7%
O=C1Nc2cc(C(=O)NCCCN3CCOCC3)ccc2S/C1=C/c1cccc(Cl)c1	4.0%	-0.4%	-4.3%
CC(CC(=O)NCCc1ccc(F)cc1)c1ccccc1 (stereo not given)	-10.8%	4.8%	?
COc1cc([N+](=O)[O-])ccc1NC(=O)NN1CCN(C)CC1	11.2%	-4.6%	14.8%
Cc1ccc(S(=O)(=O)N2CCOCC2)cc1NC(=O)COC(=O)CCOc1ccc(C(C)(C)C)cc1	7.8%	-3.2%	-11.3%
